Read-outs that look alike come from different tables or passages of the source.
Tests used:
Parameters in all cases: species or system human, MV4-11 + K-562 + COLO205 + SK-N-BE2 + OVCAR-8
DCTPP1 = conditions: read-out: apparent Kd, n = 1
EPHB4 = conditions: read-out: apparent Kd; compound concentrations: 100 nM and 1000 nM (sheet 'Samples'), CATDS: 0.37827965470914299; n = 1
RIPK3 = conditions: read-out: apparent Kd; compound concentrations: 100 nM and 1000 nM (sheet 'Samples'), CATDS: 0.31274412248273797; n = 1
CSNK2A1;CSNK2A3 = conditions: read-out: apparent Kd, compound concentrations: 100 nM and 1000 nM (sheet 'Samples'), n = 1
CSNK2A2 = conditions: read-out: apparent Kd, compound concentrations: 100 nM and 1000 nM (sheet 'Samples'), n = 1
FYN = conditions: read-out: apparent Kd; compound concentrations: 100 nM and 1000 nM (sheet 'Samples'), CATDS: 8.5832491833895103E-2; n = 1
PIK3CD = conditions: read-out: apparent Kd; compound concentrations: 100 nM and 1000 nM (sheet 'Samples'), CATDS: 0.50363081174980595; n = 1
PRKD1 = conditions: read-out: apparent Kd; compound concentrations: 100 nM and 1000 nM (sheet 'Samples'), CATDS: 0.12301509267520799; n = 1
PRKD2 = conditions: read-out: apparent Kd, n = 1
PRKD3 = conditions: read-out: apparent Kd; compound concentrations: 100 nM and 1000 nM (sheet 'Samples'), CATDS: 0.165514181456969; n = 1
PHKG2 = conditions: read-out: apparent Kd, n = 1
PIK3CG = conditions: read-out: apparent Kd; compound concentrations: 100 nM and 1000 nM (sheet 'Samples'), CATDS: 0.403949586222208; n = 1
FECH = conditions: read-out: apparent Kd; compound concentrations: 100 nM and 1000 nM (sheet 'Samples'), CATDS: 0.167574298527637; n = 1
FLT3 = conditions: read-out: apparent Kd, compound concentrations: 100 nM and 1000 nM (sheet 'Samples'), n = 1
NQO2 = conditions: read-out: apparent Kd; compound concentrations: 100 nM and 1000 nM (sheet 'Samples'), CATDS: 0.179467556500614; n = 1
DDR1 = conditions: read-out: apparent Kd, n = 1
FLT4 = conditions: read-out: apparent Kd, compound concentrations: 100 nM and 1000 nM (sheet 'Samples'), n = 1
JAK2 = conditions: read-out: apparent Kd; compound concentrations: 100 nM and 1000 nM (sheet 'Samples'), CATDS: 0.17425354278837099; n = 1
RET = conditions: read-out: apparent Kd, compound concentrations: 100 nM and 1000 nM (sheet 'Samples'), n = 1
DAPK3 = conditions: read-out: apparent Kd; compound concentrations:100 nM and 1000 nM (sheet 'Samples'); n = 1
EGFR = conditions: read-out: apparent Kd; compound concentrations:100 nM and 1000 nM (sheet 'Samples'); n = 1
HSP90B1 = conditions: read-out: apparent Kd; compound concentrations:100 nM and 1000 nM (sheet 'Samples'); n = 1
IRAK1 = conditions: read-out: apparent Kd; compound concentrations:100 nM and 1000 nM (sheet 'Samples'); n = 1
GARS = conditions: read-out: apparent Kd; compound concentrations: 100 nM and 1000 nM (sheet 'Samples'), CATDS: 0.27158737746623501; n = 1
NTRK1 = conditions: read-out: apparent Kd, n = 1
DDR2 = conditions: read-out: apparent Kd; compound concentrations: 100 nM and 1000 nM (sheet 'Samples'), CATDS: 0.144406437385246; n = 1
PDGFRB = conditions: read-out: apparent Kd; compound concentrations: 100 nM and 1000 nM (sheet 'Samples'), CATDS: 0.14329981050248; n = 1
MAPK14 = conditions: read-out: apparent Kd; compound concentrations:100 nM and 1000 nM (sheet 'Samples'); n = 1
MAPK6 = conditions: read-out: apparent Kd; compound concentrations:100 nM and 1000 nM (sheet 'Samples'); n = 1
NUAK1 = conditions: read-out: apparent Kd; compound concentrations:100 nM and 1000 nM (sheet 'Samples'); n = 1
[1] = compound concentrations:100 nM and 1000 nM (sheet 'Samples')

NC(=O)c1cc(-c2ccc(F)cc2)cc(-c2ccncc2)c1N [GSK620503A]
potency estimated from few doses (DCTPP1; compound concentrations: 100 nM and 1000 nM (sheet 'Samples'), CATDS: 0.31656078381531599): 1520 nM | potency estimated from few doses (EPHB4): 1070 nM | potency estimated from few doses (RIPK3): 1560 nM

Cc1cccc(-c2nc(Nc3ccc4[nH]nnc4c3)c3ccccc3n2)n1 [GW867587X]
potency estimated from few doses (CSNK2A1;CSNK2A3; CATDS: 0.129612529480612): 199 nM | potency estimated from few doses (CSNK2A2; CATDS: 0.107908062412964): 369 nM | potency estimated from few doses (FYN): 1180 nM | potency estimated from few doses (PIK3CD): 13.2 nM | potency estimated from few doses (PRKD1): 233 nM | potency estimated from few doses (PRKD2; compound concentrations: 100 nM and 1000 nM (sheet 'Samples'), CATDS: 0.237501197916752): 47 nM | potency estimated from few doses (PRKD3): 103 nM

O=[N+]([O-])c1ccc2c(c1)C(c1ccccc1Cl)=Nc1c[nH]nc1N2 [RO0117162-000]
potency estimated from few doses (DCTPP1; compound concentrations: 100 nM and 1000 nM (sheet 'Samples'), CATDS: 0.34611685739606901): 1450 nM | potency estimated from few doses (PHKG2; compound concentrations: 100 nM and 1000 nM (sheet 'Samples'), CATDS: 0.27508455171149998): 2440 nM | potency estimated from few doses (PIK3CG): 1090 nM

O=C1N=C(NCCc2ccc(Br)cc2)S/C1=C\c1ccc2ncccc2c1 [RO4508334-000]
potency estimated from few doses (CSNK2A1;CSNK2A3; CATDS: 0.17522676424385999): 1740 nM | potency estimated from few doses (CSNK2A2; CATDS: 0.185061390376627): 1520 nM | potency estimated from few doses (FECH): 1950 nM | potency estimated from few doses (FLT3; CATDS: 0.42553970171458699): 345 nM | potency estimated from few doses (NQO2): 1640 nM

CN(c1ccc2c(c1)nc(NCc1ccccc1)n2C)c1ccnc(Nc2ccc(CS(C)(=O)=O)cc2)n1.Cl [GW811603A]
potency estimated from few doses (DDR1; compound concentrations: 100 nM and 1000 nM (sheet 'Samples'), CATDS: 0.142121036969732): 962 nM | potency estimated from few doses (FLT3; CATDS: 0.139763894659995): 1030 nM | potency estimated from few doses (FLT4; CATDS: 0.42297219111770701): 63.4 nM | potency estimated from few doses (JAK2): 465 nM | potency estimated from few doses (RET; CATDS: 0.369571760306865): 79.9 nM

Cn1cc(-c2ccc3c(c2)CCN3C(=O)Cc2cccc(C(F)(F)F)c2)c2c(N)ncnc21 [GSK2606414A]
potency estimated from few doses (DDR1; [1]): 1550 nM

Cl.O=S1CCN(Cc2ccc(-c3ccc4ncnc(Nc5ccc(OCc6ccccc6)c(F)c5)c4c3)o2)CC1 [GW576924A]
potency estimated from few doses (DAPK3): 1760 nM | potency estimated from few doses (EGFR): 28.8 nM | potency estimated from few doses (HSP90B1): 1100 nM | potency estimated from few doses (IRAK1): 1540 nM

FC(F)(F)c1ccc(-c2nn3ncccc3c2-c2ccnc(Nc3ccccc3)n2)cc1 [GW828206X]
potency estimated from few doses (DDR1; compound concentrations: 100 nM and 1000 nM (sheet 'Samples'), CATDS: 0.34932428035118401): 1130 nM | potency estimated from few doses (GARS): 2010 nM | potency estimated from few doses (NTRK1; compound concentrations: 100 nM and 1000 nM (sheet 'Samples'), CATDS: 0.40728649446902998): 854 nM

Cc1c2ccc(N(C)c3ccnc(Nc4cccc(S(N)(=O)=O)c4)n3)cc2nn1C.Cl [GW771127A]
potency estimated from few doses (DDR1; compound concentrations: 100 nM and 1000 nM (sheet 'Samples'), CATDS: 0.23686059185109401): 397 nM | potency estimated from few doses (DDR2): 1670 nM | potency estimated from few doses (FLT4; CATDS: 0.67629550242263303): 51.7 nM | potency estimated from few doses (PDGFRB): 1720 nM | potency estimated from few doses (RET; CATDS: 0.185315990587263): 746 nM

NCC1CNC(=O)c2cc3ccc(C(=O)Nc4cccnc4)cc3n2C1 (stereo not shown) [BI00614644]
potency estimated from few doses (DCTPP1; [1]): 1830 nM | potency estimated from few doses (MAPK14): 1320 nM | potency estimated from few doses (MAPK6): 1330 nM | potency estimated from few doses (NTRK1; [1]): 1520 nM | potency estimated from few doses (NUAK1): 1090 nM | potency estimated from few doses (PHKG2; [1]): 1110 nM | potency estimated from few doses (PRKD2; [1]): 950 nM
